Source: PubChem
HSP90 inh – inhibitors of HSP90 luciferase refolding in rabbit reticulocyte lysate; luciferase refolding luminescence, 3 h; inhibition, % at 5.6 µM; AID 1789; hit rate 0.91% among 290,000;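 active means inhibition above the screen-wide mean plus 3 SD, computed separately per campaign, cut at about 16% in these data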;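 further: 0% = DMSO wells and 100% = 60 µM geldanamycin wells; inhibitors lower the luminescence because luciferase stays unfolded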
GAA850 FXN act – increases GAA850 frataxin promoter reporter activity; hit rate 0.56% among 360,000; AID 540364; HEK293 lucGAA850 FXN promoter luciferase reporter, 24 h; percent of 10 µM SAHA response; activation, % at 6 µM;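 active means activation above the average of all compounds screened plus 3 SD, cutoff fixed separately per campaign, cut at about 7.5% in these data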;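 further: 0% = DMSO wells and 100% = 10 µM SAHA wells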
AI-2 QS modul – Vibrio harveyi AI-2 quorum sensing modulation; Vibrio harveyi JMH597 AI-2 luminescence/OD600 ratio, 9 h; hits give low values; strain lacks LuxN and CqsS sensors; 0 = neutral-control median; hit rate 0.4% among 300,000; activity change, % at 7.5 µM; AID 2094; in the data active means activity change below about -75%, passing the limit was not always enough;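 further: luminescence divided by OD600 gain over 9 h not by final OD600 alone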
SMARCA2 act – increases SMARCA2 function in MMTV reporter cells; MG213 cells, MMTV-luciferase reporter, dexamethasone, overnight; activation, % at 9.1 µM; hit rate 1% among 370,000; AID 652017; in the data active means activation above about 7.8%;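 further: 0% = vehicle wells and 100% = reference activator wells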
HSF1 inhib – HSF1 inhibition | NIH3T3-HGL HSE-luciferase, MG132-induced, luminescence 8 h; hits give low values | activity change, negative = inhibition, % at 7.5 µM (by protocol) | hit rate 0.77% among 300,000 | AID 2098;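 active means more than half of replicate wells show activity change below -50%, luminescence cut by over half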;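 further: luciferase reports HSF-1 transcriptional activity via heat shock element; 0% = median of DMSO wells and -100% = zero luminescence signal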
PG9 Ab binder – PG9 antibody binding by small molecule; TR-FRET gp120-PG9 antibody binding; inhibition, % at 6.7 µM; hit rate 0.43% among 360,000; AID 624416; in the data active means inhibition above about 8.5%
SMARCA2 act conf – SMARCA2 activation, confirmation screen. shares compounds with SMARCA2 act. MG213 cells, MMTV-luciferase with dexamethasone, luminescence, overnight; MG213 cells expressing E1A, Rb sequestered; DMSO wells 0%, reference activator 100%. activation, % at 9.1 µM. hit rate 30% among 3,500;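 active means activation above its plate's cutoff, the mean activation of tested wells plus 3 SD, cut at about 7.9% in these data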
VP16 Luc act – activates GAL4-VP16 luciferase, flagging SMARCA2 activator hits | hit rate 41% among 3,500 | HEK293 GAL4-VP16 pG5luc reporter, luciferase luminescence; scaled: DMSO wells 0%, SAHA wells 100% | shares compounds with SMARCA2 act | activation, % at 9.1 µM | AID 686939;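 active means activation above the solvent-only control well mean plus 3 SD, averaged across control plates, cut at about 5.2% in these data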
An asterisk follows results filed as active. A selection: hits, their analogues and other compounds. The true share with any hit is near 3.4%.

Results for Cc1ccccc1-c1ccc2c(c1)O[C@@H](CN(C)C(=O)Nc1ccc(C(F)(F)F)cc1)[C@H](C)CN([C@@H](C)CO)S2(=O)=O ?
GAA850 FXN act: -6; SMARCA2 act: -5; PG9 Ab binder: -1

Results for Cc1ccc(OCCNC(=O)[C@@H](Cc2ccccc2)NC(=O)[C@H]2O[C@@H](n3ccc(=O)[nH]c3=O)[C@H](O)[C@@H]2O)cc1C ?
SMARCA2 act: 2; PG9 Ab binder: -1

Results for COc1ccc2nc(Nc3nc(C)c(C(C)=O)s3)sc2c1 ?
HSP90 inh: -1; GAA850 FXN act: 7; AI-2 QS modul: 9; SMARCA2 act: 9.7*; HSF1 inhib: -7; PG9 Ab binder: -1; SMARCA2 act conf: -12; VP16 Luc act: 14*

Results for CCNC(=O)COc1ccc(CC)cc1 ?
HSP90 inh: -1; GAA850 FXN act: 3; AI-2 QS modul: 6; SMARCA2 act: 8.1*; HSF1 inhib: 0; PG9 Ab binder: 0; SMARCA2 act conf: 8.0*; VP16 Luc act: 2

What do the screens show for `N#CC1=C(N)C(C#N)(C#N)C(c2cccnc2)C2CCCC=C12` (configuration not stated)?
HSP90 inh: -4; AI-2 QS modul: 14

How did CCCCCOC(=O)NCC(O)c1ccccc1 (configuration not stated) do in these assays?
HSP90 inh: 2; GAA850 FXN act: 4; AI-2 QS modul: 0; SMARCA2 act: 13*; HSF1 inhib: 12; PG9 Ab binder: -2; SMARCA2 act conf: 8; VP16 Luc act: 11*

How did O=C1c2ccccc2-c2c1c1ccccc1c(=O)n2CCO do in these assays?
GAA850 FXN act: 6; SMARCA2 act: 16*; PG9 Ab binder: -11; SMARCA2 act conf: 14*; VP16 Luc act: 7.7*

Results for CN(C)/C=N/c1nc2ccc3c(c2s1)CCCC3 ?
HSP90 inh: 2; GAA850 FXN act: 6; AI-2 QS modul: 38; SMARCA2 act: 15*; HSF1 inhib: 18; PG9 Ab binder: -1; SMARCA2 act conf: 18*; VP16 Luc act: 13*

What do the screens show for `COc1cc(/C=N/NC(=O)c2nc(C)cc(C)n2)ccc1O`?
HSP90 inh: 3; GAA850 FXN act: 1; AI-2 QS modul: 30; SMARCA2 act: 8.9*; HSF1 inhib: 1; PG9 Ab binder: -2; SMARCA2 act conf: 2; VP16 Luc act: 0

How did O=c1cc(-c2ccccc2F)oc2ccccc12 do in these assays?
HSP90 inh: -4; GAA850 FXN act: 7; AI-2 QS modul: 3; SMARCA2 act: 13*; HSF1 inhib: 21; PG9 Ab binder: -1; SMARCA2 act conf: 6; VP16 Luc act: 7.7*

How did N#CC1=C(N)Oc2n[nH]c(-c3cccnc3)c2C1c1ccc([N+](=O)[O-])o1 (configuration not stated) do in these assays?
HSP90 inh: -3; GAA850 FXN act: 5; AI-2 QS modul: 14; SMARCA2 act: 10*; HSF1 inhib: 18; PG9 Ab binder: 0; SMARCA2 act conf: -1; VP16 Luc act: 1

How did COc1ccc(C2CC(=O)N(CC(=O)NCC3CCCO3)c3ccccc3S2)cc1OC (configuration not stated) do in these assays?
HSP90 inh: 2; GAA850 FXN act: 2; AI-2 QS modul: 1; SMARCA2 act: 5; HSF1 inhib: -1; PG9 Ab binder: 1

What do the screens show for `CC(=O)Nc1cc(-c2cccc(C(=O)NCCN(C)C)c2)cn2c(-c3cccc(C(F)(F)F)c3)cnc12`?
GAA850 FXN act: -3; SMARCA2 act: 22*; PG9 Ab binder: 0; SMARCA2 act conf: -15; VP16 Luc act: 2

How did COC(=O)[C@]12C[C@H](CC(=O)N3CCN(C(=O)c4ccco4)CC3)C(=O)N(CCC3=CCCCC3)C1=C[C@H](COCc1ccccc1)O[C@@H]2C do in these assays?
SMARCA2 act: -1; PG9 Ab binder: 0

How did COc1ccc(Nc2cc(C(=O)NCCCN3CCN(C)CC3)c3ccccc3n2)cc1OC do in these assays?
HSP90 inh: 0; GAA850 FXN act: -1; AI-2 QS modul: 13; SMARCA2 act: 1; HSF1 inhib: -15; PG9 Ab binder: -2
